Results filed as inconclusive are left out. Active and inactive are the calls of the source. Unless noted, the call rests on the fitted dose curve.
How the values were obtained:
[1] = Nuclear factor erythroid 2-related factor 2/antioxidant responsive element (Nrf2/ARE) small molecule agonists: qHTS cell viability counter screen in human keratinocytes (AID 1919968; active means well fitted curve in the direction sought with a large enough effect in the repeat runs; an effect the other way counts as inactive or inconclusive; further: nearly all actives have a fitted effect of over 55% in size)
How it was run: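 Stably transfected HaCaT (KeratinoSens), 1,500/well. Test agents in DMSO were applied for 23 h, 37 C/5% CO2. CellTiter-Fluor was incubated 1 h before the fluorescence read.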

[2] = Nuclear factor erythroid 2-related factor 2/antioxidant responsive element (Nrf2/ARE) small molecule agonists: luciferase reporter gene qHTS assay in human keratinocytes (AID 1919969); further: nearly all actives have a fitted effect of over 35% in size
[3] = target: Gonadotropin-releasing hormone receptor (Homo sapiens) (UniProt P30968); experiment: Human gonadotropin-releasing hormone receptor (GnRHR) small molecule agonists, calcium flux assay in GnRHR-HEK293 cells (AID 1920063); further: nearly all actives have a fitted effect of over 35% in size
How it was run: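 Stable human GnRHR HEK293 line. 18 h plating, then calcium dye for 1 h at 37 C. Agonist-mode compound addition from DMSO stocks; fluorescence monitored 3 min.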

[4] = target: KiSS-1 receptor (Homo sapiens) (UniProt Q969F8); experiment: Human kisspeptin (KISS1R) small molecule agonists, calcium flux assay in KISS1R-HEK293 cells (AID 1920064; active means well fitted curve in the direction sought with a large enough effect in the repeat runs; an effect the other way counts as inactive or inconclusive)
How it was run: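 After overnight (18 h) culture at 37 C/5% CO2, human KISS1R-HEK293 cells received calcium dye for 1 h, then test compound; emission at 540 nm (excitation 480 nm) was tracked for 3 min.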

[5] = G protein-coupled receptor (GPCR) small molecule agonists, calcium flux assay: HEK293 wild type cell line counter screen (AID 1920065)
How it was run: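 Following 18 h incubation at 37 C/5% CO2, plates got calcium dye for 1 h; compounds, ATP or DMSO were then pinned in and fluorescence followed kinetically (480/540 nm).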

[6] = p53 small molecule agonists, cell-based qHTS assay with human liver microsomes (AID 1963577)
How it was run: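 Fluorescence of the beta-lactamase reporter in p53RE-bla cells, detected with LiveBLAzer substrate (2 h, room temperature, dark), served as the read-out after 16 h compound exposure at 37 C with human liver microsomes and NADPH, each 0.5 mg/mL final.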

[7] = p53 small molecule agonists, cell-based qHTS assay with rat liver microsomes (AID 1963578)
How it was run: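 Cells carrying a p53 response element–beta-lactamase reporter were plated and rested 5 h, then dosed with compound in DMSO plus rat liver microsomes and NADPH, each at 0.5 mg/mL final. After 16 h at 37 C, LiveBLAzer substrate was added for 2 h.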

[8] = p53 small molecule agonists, cell-based qHTS assay with human liver microsomes: qHTS cell viability counter screen (AID 1963579); further: nearly all actives have a fitted effect of over 45% in size
How it was run: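 Cytotoxicity counter screen: p53RE-bla, 4,000 cells/well; 5 h settle, 37 C/5% CO2; cpd + HLM 0.5 mg/mL + NADPH 0.5 mg/mL (final); 16 h, 37 C; CellTiter-Glo, 30 min RT, luminescence.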

[9] = p53 small molecule agonists, cell-based qHTS assay with rat liver microsomes: qHTS cell viability counter screen (AID 1963580); further: nearly all actives have a fitted effect of over 45% in size
How it was run: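 Cytotoxicity counter screen: intracellular ATP measured by CellTiter-Glo luminescence in the same wells as the beta-lactamase reporter read, on HCT-116 p53RE-bla cells exposed 16 h at 37 C to compounds with rat liver microsomes and NADPH, each 0.5 mg/mL final.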

[10] = p53 small molecule agonists, cell-based qHTS assay: qHTS cell viability counter screen (AID 1963581); further: nearly all actives have a fitted effect of over 45% in size
How it was run: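 qHTS counter screen: 16 h compound exposure at 37 C of p53RE-bla HCT-116 cells (4,000 per well, seeded 5 h prior), cell viability by ATP luminescence.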

[11] = target: 5-hydroxytryptamine receptor 2A (Homo sapiens) (UniProt P28223); experiment: 5-hydroxytryptamine receptor 2A (HTR2A) small molecule agonists, cell-based qHTS assay (AID 1963587); further: nearly all actives have a fitted effect of over 30% in size
How it was run: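 CHO cells stably expressing human HTR2A, plated 18 h, loaded with calcium dye 1 h at 37 C. Agonist mode: compounds added and intracellular calcium fluorescence recorded kinetically for 2 min at 1 sec intervals.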

[12] = target: Muscarinic acetylcholine receptor M1 (Homo sapiens) (UniProt P11229); experiment: Cholinergic receptor muscarinic 1 (CHRM1) small molecule antagonists, cell-based qHTS assay (AID 1963588); further: nearly all actives have a fitted effect of over 40% in size
How it was run: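 Compounds were tested at 15 concentrations in three independent runs. Dye-loaded CHRM1-CHO cells were exposed 5 min at room temperature before stimulation by acetylcholine added at 50nM. Intracellular calcium was read kinetically on FDSS for 3 min.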

[13] = cAMP Responsive Elements (CRE) small molecule agonists, cell-based qHTS assay (AID 1963590)
How it was run: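 Test agents in DMSO were incubated 3 h at 37 C/5% CO2 with CRE-bla HEK 293T cells seeded 18 h earlier; LiveBLAzer B/G FRET substrate was added and read after 2 h at room temperature.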

[14] = cAMP Responsive Elements (CRE) small molecule antagonists, cell-based qHTS assay (AID 1963591; active means well fitted inhibition curve with a large enough effect in the signal ratio in the repeat runs, not every such curve was filed as active; the % refers to the signal ratio)
How it was run: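 Reporter line CRE-bla HEK 293T in dialyzed-FBS DMEM; cells preincubated 18 h, treated 3 h with compound plus NKH477 (0.25 uM final); LiveBLAzer FRET, 2 h RT.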

[15] = target: Beta-2 adrenergic receptor (Homo sapiens) (UniProt P07550); experiment: Adrenergic beta2 receptor (ADRB2) small molecule antagonists, cell-based qHTS assay (AID 1963592); further: series mostly up to about 92 µM; nearly all actives have a fitted effect of over 50% in size
How it was run: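 Assay format: CHO-ADRB2 cells, 18-20hr seeding at 37C/5% CO2, then compound plus 1nM isoproterenol agonist mix for 0.5hr RT. Homogeneous time-resolved fluorescence cAMP detection after 1hr, expressed as 665/615 nm ratio.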

[16] = target: Beta-2 adrenergic receptor (Homo sapiens) (UniProt P07550); experiment: Adrenergic beta2 receptor (ADRB2) small molecule agonists, cell-based qHTS assay (AID 1963593);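 further: CHO cells stably overexpressing human ADRB2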
How it was run: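 CHO cells stably over-expressing ADRB2 were plated overnight at 37C, then dosed with compounds plus a stimulation mix containing 100uM IBMX and 25uM Ro-20-1724 for 0.5hr at room temperature. cAMP was measured by HTRF competition, 1hr.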

[17] = target: D(2) dopamine receptor (Homo sapiens) (UniProt P14416); experiment: Dopamine D2 receptor (DRD2) small molecule agonists, cell-based qHTS assay (AID 1963594); further: nearly all actives have a fitted effect of over 35% in size
How it was run: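 HEK293 cells stably expressing human DRD2, pre-treated with PDE inhibitor Ro20-1724 (0.1 mM final) and compound 10 min at room temperature, then stimulated with NKH477 (200nM […]) for 30 min. cAMP read by HTRF (665/620 nm).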

[18] = target: D(2) dopamine receptor (Homo sapiens) (UniProt P14416); experiment: Dopamine D2 receptor (DRD2) small molecule antagonists, cell-based qHTS assay (AID 1963595; active means well fitted inhibition curve with a large enough effect in the signal ratio in the repeat runs, with a control signal flat; the % refers to the signal ratio)
How it was run: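 HEK293 cells stably expressing DRD2, preincubated with 0.1 mM Ro20-1724 and compounds 10 min, were stimulated with 200 nM NKH477 plus 12 nM quinpirole for 30 min at room temperature; cAMP measured by HTRF (665/620 nm).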

[19] = p53 small molecule agonists, cell-based qHTS assay (AID 1963582; active means well fitted activation curve with a large enough effect in the signal ratio in the repeat runs, not every such curve was filed as active; the % refers to the signal ratio)
How it was run: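 Measured: fluorescence from cleaved LiveBLAzer substrate. System: p53RE-bla cells, 16 h compound treatment at 37 C, 2 h substrate step at room temperature.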

[20] = target: 5-hydroxytryptamine receptor 2A (Homo sapiens) (UniProt P28223); experiment: 5-hydroxytryptamine receptor 2A (HTR2A) small molecule antagonists, cell-based qHTS assay (AID 1963586); further: nearly all actives have a fitted effect of over 45% in size
How it was run: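 CHO cells stably expressing human HTR2A were plated for 18 h at 37 C, then loaded with calcium dye for 1 h. Compounds were preincubated 5 min at room temperature before DOI (4 nM solution) was added. Kinetic fluorescence was read for 3 min.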

Measured: Potency

D(2) dopamine receptor (Homo sapiens), sequence (P14416 whole entry, looked up): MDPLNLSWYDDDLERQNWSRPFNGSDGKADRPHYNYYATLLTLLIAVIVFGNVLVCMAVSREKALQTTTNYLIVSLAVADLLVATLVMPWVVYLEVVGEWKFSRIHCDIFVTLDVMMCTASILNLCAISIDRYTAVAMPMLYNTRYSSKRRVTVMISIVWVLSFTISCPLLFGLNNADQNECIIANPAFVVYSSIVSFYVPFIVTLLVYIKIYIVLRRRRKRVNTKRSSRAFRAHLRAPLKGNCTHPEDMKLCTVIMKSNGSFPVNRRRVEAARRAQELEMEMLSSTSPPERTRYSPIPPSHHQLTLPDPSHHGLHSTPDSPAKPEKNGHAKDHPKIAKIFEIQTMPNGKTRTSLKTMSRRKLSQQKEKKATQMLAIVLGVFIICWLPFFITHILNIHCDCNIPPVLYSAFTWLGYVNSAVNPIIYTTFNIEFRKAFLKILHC
KiSS-1 receptor (Homo sapiens), sequence (Q969F8 whole entry, looked up): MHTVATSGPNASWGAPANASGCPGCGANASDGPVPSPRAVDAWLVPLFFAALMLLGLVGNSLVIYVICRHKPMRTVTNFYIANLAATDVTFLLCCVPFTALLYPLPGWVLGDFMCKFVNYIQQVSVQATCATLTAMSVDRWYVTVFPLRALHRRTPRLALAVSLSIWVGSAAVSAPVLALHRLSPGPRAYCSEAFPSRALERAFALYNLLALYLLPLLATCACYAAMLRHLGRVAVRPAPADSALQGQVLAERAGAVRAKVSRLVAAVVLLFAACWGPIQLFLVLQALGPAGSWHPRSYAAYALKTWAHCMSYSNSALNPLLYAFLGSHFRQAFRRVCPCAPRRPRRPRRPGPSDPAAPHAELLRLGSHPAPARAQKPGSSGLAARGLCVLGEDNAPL
Beta-2 adrenergic receptor (Homo sapiens), sequence (P07550 whole entry, looked up): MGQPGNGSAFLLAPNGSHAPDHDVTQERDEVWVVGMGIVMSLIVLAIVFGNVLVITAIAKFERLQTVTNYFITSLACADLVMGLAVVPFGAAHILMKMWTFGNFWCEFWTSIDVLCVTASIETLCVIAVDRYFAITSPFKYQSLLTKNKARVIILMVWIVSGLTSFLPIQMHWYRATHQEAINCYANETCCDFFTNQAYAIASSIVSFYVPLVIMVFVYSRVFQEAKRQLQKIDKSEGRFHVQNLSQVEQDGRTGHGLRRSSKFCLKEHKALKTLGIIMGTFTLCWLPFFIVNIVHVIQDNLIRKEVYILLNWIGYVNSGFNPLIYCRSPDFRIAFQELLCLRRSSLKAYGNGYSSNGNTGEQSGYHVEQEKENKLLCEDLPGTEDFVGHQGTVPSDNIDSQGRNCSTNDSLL
5-hydroxytryptamine receptor 2A (Homo sapiens), sequence (P28223 whole entry, looked up): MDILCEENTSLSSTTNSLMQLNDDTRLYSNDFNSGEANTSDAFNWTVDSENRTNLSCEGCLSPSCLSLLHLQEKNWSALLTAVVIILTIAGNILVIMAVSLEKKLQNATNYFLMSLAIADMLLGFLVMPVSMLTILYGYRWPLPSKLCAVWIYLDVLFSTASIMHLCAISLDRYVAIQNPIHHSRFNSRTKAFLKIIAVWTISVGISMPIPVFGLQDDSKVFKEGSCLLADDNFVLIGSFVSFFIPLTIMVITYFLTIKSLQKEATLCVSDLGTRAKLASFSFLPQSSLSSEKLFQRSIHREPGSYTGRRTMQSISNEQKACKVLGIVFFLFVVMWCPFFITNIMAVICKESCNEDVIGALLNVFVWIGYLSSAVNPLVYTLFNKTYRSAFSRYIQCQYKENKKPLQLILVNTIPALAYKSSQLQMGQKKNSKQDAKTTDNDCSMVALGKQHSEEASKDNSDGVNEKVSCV
Gonadotropin-releasing hormone receptor (Homo sapiens), sequence (P30968 whole entry, looked up): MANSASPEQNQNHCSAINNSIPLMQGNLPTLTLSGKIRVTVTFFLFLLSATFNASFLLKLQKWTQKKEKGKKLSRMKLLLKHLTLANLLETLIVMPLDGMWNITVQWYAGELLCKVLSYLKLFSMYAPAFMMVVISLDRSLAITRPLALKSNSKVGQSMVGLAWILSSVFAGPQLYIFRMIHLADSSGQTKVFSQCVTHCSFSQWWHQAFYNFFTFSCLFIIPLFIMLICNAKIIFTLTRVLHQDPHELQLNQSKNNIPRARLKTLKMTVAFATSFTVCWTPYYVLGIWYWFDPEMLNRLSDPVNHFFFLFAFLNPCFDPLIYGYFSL
Muscarinic acetylcholine receptor M1 (Homo sapiens), sequence (P11229 whole entry, looked up): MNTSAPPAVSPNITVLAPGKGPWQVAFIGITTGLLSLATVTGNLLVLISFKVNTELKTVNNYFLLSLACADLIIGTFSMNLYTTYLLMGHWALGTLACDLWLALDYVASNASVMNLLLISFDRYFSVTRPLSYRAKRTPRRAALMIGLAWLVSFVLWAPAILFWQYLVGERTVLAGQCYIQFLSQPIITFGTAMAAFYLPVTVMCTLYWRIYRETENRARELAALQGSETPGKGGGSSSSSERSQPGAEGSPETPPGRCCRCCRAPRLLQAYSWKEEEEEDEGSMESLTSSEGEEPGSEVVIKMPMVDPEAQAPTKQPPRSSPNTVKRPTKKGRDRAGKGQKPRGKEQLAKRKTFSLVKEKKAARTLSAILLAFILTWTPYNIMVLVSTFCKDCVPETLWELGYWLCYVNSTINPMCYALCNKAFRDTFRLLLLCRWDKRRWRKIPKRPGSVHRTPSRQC

CCCCCCCCC/C=C/CC1CC(=O)OC1=O (centres undefined)
not listed: [19] | [20]
inactive: all other assays above

CCOCC(=O)O
not listed: [10] | [18]
inactive: all other assays above

COCc1c(C(C)C)nc(C(C)C)c(/C=C/[C@@H](O)C[C@@H](O)CC(=O)O)c1-c1ccc(F)cc1
not listed: [11] | [12] | [13] | [14] | [19] | [20]
inactive: all other assays above

C=C(C)C(=O)OCCOC(=O)C(=C)C
not listed: [10] | [16]
inactive: all other assays above

COc1ccc2c(c1)c(CC(=O)O)c(C)n2C(=O)c1ccc(Cl)cc1
not listed: [11] | [12] | [13] | [14] | [16] | [19] | [20]
inactive: all other assays above

CN(C)CCOCCN(C)C
not listed: [7]
inactive: all other assays above

O=C(O)c1ccc(O)cc1
not listed: [7]
inactive: all other assays above
